Several values for one entry are separate records, joined by “and”; a condition that tells them apart may be missing. Equal values may be shown once. Inconclusive results are not listed. Activity calls are given as the source filed them. How the source made its calls, unless noted: active means hit-call score of the fitted dose curve at least 0.9, where 1 is the maximum; inactive means score below 0.9.
Tests used:
[1] = target: human Vitamin D Receptor (VDR), VDR (gene 7421) (UniProt P11473); test: ATG_VDR_TRANS: Attagene TRANS-FACTORIAL HepG2 Assay for human Vitamin D Receptor (VDR) (AID 2283022; active means hit-call score of the fitted dose curve at least 0.9, where 1 is the maximum)
human Vitamin D Receptor (VDR), VDR (gene 7421), sequence (P11473 whole entry, looked up, the tested form may be a part): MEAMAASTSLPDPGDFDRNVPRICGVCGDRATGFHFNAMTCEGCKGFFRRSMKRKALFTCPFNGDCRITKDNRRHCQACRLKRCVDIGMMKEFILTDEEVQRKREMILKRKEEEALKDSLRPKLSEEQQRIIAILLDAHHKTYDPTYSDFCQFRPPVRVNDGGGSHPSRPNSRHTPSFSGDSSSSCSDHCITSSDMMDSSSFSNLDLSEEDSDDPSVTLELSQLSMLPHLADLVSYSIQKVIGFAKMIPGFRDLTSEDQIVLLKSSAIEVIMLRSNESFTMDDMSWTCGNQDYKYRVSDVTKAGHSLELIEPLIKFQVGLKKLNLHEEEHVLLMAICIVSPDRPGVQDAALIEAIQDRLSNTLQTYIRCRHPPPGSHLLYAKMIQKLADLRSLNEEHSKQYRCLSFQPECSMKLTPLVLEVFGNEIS
In short: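 Transactivation by an exogenous VDR-Gal4 chimera in transiently transfected HepG2 cells was measured as reporter transcript level 24 hours after chemical treatment. RT-PCR products were analysed by capillary electrophoresis and fitted in the positive direction relative to DMSO.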

[2] = BSK_3C_SRB: Viability Assessment in the BioMAP Diversity Plus: 3C Assay (AID 2283023); details: primary human endothelial cells (HUVEC);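 further: fitted both ways against DMSO so a hit may be signal rise or drop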
In short: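 Cytotoxicity readout in parallel HUVEC 3C cultures: after 24 h compound exposure, cells fixed with 10% TCA, stained with 0.1% SRB and read at 560 nm. Gain or loss relative to DMSO fitted.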

[3] = read-out: Matrix Metallopeptidase 1 (MMP1), MMP1 (gene 4312); test: BSK_BE3C_MMP1: BioMAP Diversity Plus: BE3C Assay for Matrix Metallopeptidase 1 (MMP1) Biomarker Activity (AID 2283024); details: primary human bronchial epithelial cells; actives raise or lower the signal
In short: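 Primary human bronchial epithelial cells were dosed with test chemicals, and MMP1 levels were measured by ELISA 24 h later. Data were fitted bidirectionally against DMSO as the negative control and activity baseline.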

[4] = BSK_3C_Vis: BioMAP Diversity Plus: 3C Assay for Morphology Visualization (AID 2283025); details: primary human endothelial cells (HUVEC);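 further: fitted both ways so gain or loss versus DMSO counts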
In short: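 Human umbilical vein endothelial cells in the 3C system were imaged by light microscopy 24 h after chemical dosing to record cell morphology. Activity was fitted bidirectionally against DMSO as negative control and baseline; the endpoint serves as a background control.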

[5] = BSK_4H_SRB: Viability Assessment in the BioMAP Diversity Plus: 4H Assay (AID 2283027); details: primary human endothelial cells (HUVEC);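 further: cells exposed to compound for 24 h before staining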;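 on AC50: curves fitted both ways versus DMSO so AC50 may be loss or gain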
In short: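 Human umbilical vein endothelial cells were dosed with chemical and, after 24 h, fixed with 10% TCA, stained with 0.1% sulforhodamine B, and read at 560 nm to give total protein as a cytotoxicity measure. Bidirectional fitting relative to DMSO control.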

[6] = read-out: Thrombomodulin, THBD (gene 7056); test: BSK_3C_Thrombomodulin: BioMAP Diversity Plus: 3C Assay for Thrombomodulin Biomarker Activity (AID 2283029); details: primary human endothelial cells (HUVEC); actives raise or lower the signal
In short: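 Primary human umbilical vein endothelial cells (3C system) were exposed to chemical for 24 h, then thrombomodulin levels were measured by ELISA. Activity was fitted bidirectionally against the DMSO negative control as baseline.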

[7] = read-out: Urokinase-type plasminogen activator receptor (uPAR), PLAUR (gene 5329); test: BSK_4H_uPAR: BioMAP Diversity Plus: 4H Assay for Urokinase-type plasminogen activator receptor (uPAR) Biomarker Activity (AID 2283030); details: primary human endothelial cells (HUVEC); actives raise or lower the signal
In short: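 uPAR level read by ELISA on HUVEC cultures (BioMAP 4H) 24 h post-dosing, analyzed for gain or loss relative to DMSO. Parallel SRB staining assessed overt cytotoxicity.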

[8] = read-out: Vascular endothelial growth factor receptor 2 (Homo sapiens) (UniProt P35968); test: BSK_4H_VEGFRII: BioMAP Diversity Plus: 4H Assay for Vascular endothelial growth factor receptor 2 (VEGFR2) Biomarker Activity (AID 2283031); details: primary human endothelial cells (HUVEC); actives raise or lower the signal;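 on AC50: cell-surface VEGFR2 protein level quantified by ELISA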
In short: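 Measured by ELISA after 24 h of compound treatment: VEGFR2 on primary human umbilical vein endothelial cells, fitted in both directions relative to DMSO. Parallel cultures received SRB staining (560 nm) for overt cytotoxicity.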

[9] = read-out: Human Leukocyte Antigen - DR isotype (HLADR), HLA-DRA (gene 3122); test: BSK_BE3C_HLADR: BioMAP Diversity Plus: BE3C Assay for Human Leukocyte Antigen - DR isotype (HLADR) Biomarker Activity (AID 2283032); details: primary human bronchial epithelial cells; actives raise or lower the signal
In short: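 Human primary bronchial epithelial cells in the BE3C system were exposed to chemicals for 24 h, after which HLA-DR levels were quantified by ELISA. Activity was fitted bidirectionally, gain or loss of signal, against DMSO as negative control and baseline.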

[10] = read-out: Vascular cell adhesion molecule 1 (VCAM1), VCAM1 (gene 7412); test: BSK_4H_VCAM1: BioMAP Diversity Plus: 4H Assay for Vascular cell adhesion molecule 1 (VCAM1) Biomarker Activity (AID 2283033); details: primary human endothelial cells (HUVEC); actives raise or lower the signal
In short: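 Primary human umbilical vein endothelial cells were exposed to chemicals for 24 h, after which VCAM-1 was quantified by ELISA. Responses were fitted bidirectionally against DMSO as negative control and activity baseline.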

[11] = read-out: Interferon-gamma inducible Protein 10 (IP10), CXCL10 (gene 3627); test: BSK_BE3C_IP10: BioMAP Diversity Plus: BE3C Assay for Interferon-gamma inducible Protein 10 (IP10) Biomarker Activity (AID 2283034); details: primary human bronchial epithelial cells; actives raise or lower the signal
In short: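 Human primary bronchial epithelial cells were exposed to chemicals for 24 hours, after which IP-10 levels were measured by ELISA. Data were fitted bidirectionally against DMSO, which served as the negative control and activity baseline.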

[12] = read-out: Monokine induced gamma interferon (MIG), CXCL9 (gene 4283); test: BSK_BE3C_MIG: BioMAP Diversity Plus: BE3C Assay for Monokine induced gamma interferon (MIG) Biomarker Activity (AID 2283035); details: primary human bronchial epithelial cells; actives raise or lower the signal
In short: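 ELISA read-out of MIG in human lung bronchial epithelial primary cultures, 24 h post-dosing. Bidirectional curve fit vs DMSO baseline.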

[13] = read-out: Transforming growth factor beta 1 (TGFb1), TGFB1 (gene 7040); test: BSK_BE3C_TGFb1: BioMAP Diversity Plus: BE3C Assay for Transforming growth factor beta 1 (TGFb1) Biomarker Activity (AID 2283036); details: primary human bronchial epithelial cells; actives raise or lower the signal
In short: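 Human primary bronchial epithelial cells (BE3C system) were dosed with chemical and TGF-b1 levels measured by ELISA at 24 h. Activity was fitted bidirectionally relative to DMSO negative control as baseline.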

[14] = read-out: Plasminogen activator inhibitor-1 (PAI1), SERPINE1 (gene 5054); test: BSK_BE3C_PAI1: BioMAP Diversity Plus: BE3C Assay for Plasminogen activator inhibitor-1 (PAI1) Biomarker Activity (AID 2283037); details: primary human bronchial epithelial cells; actives raise or lower the signal
In short: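 Human primary bronchial epithelial cells were exposed to chemical for 24 h, then PAI-1 was quantified by ELISA. Activity was fitted bidirectionally relative to the DMSO negative control baseline.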

[15] = read-out: urokinase plasminogen activator (uPA), PLAU (gene 5328); test: BSK_BE3C_uPA: BioMAP Diversity Plus: BE3C Assay for urokinase plasminogen activator (uPA) Biomarker Activity (AID 2283038); details: primary human bronchial epithelial cells; actives raise or lower the signal
In short: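 ELISA for uPA on human primary bronchial epithelial cultures 24 h post-treatment, gain or loss against DMSO. Parallel SRB staining (0.1% after 10% TCA fixation, 560 nm) assessed overt cytotoxicity.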

[16] = read-out: Urokinase-type plasminogen activator receptor (uPAR), PLAUR (gene 5329); test: BSK_BE3C_uPAR: BioMAP Diversity Plus: BE3C Assay for Urokinase-type plasminogen activator receptor (uPAR) Biomarker Activity (AID 2283039); details: primary human bronchial epithelial cells; actives raise or lower the signal
In short: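 Primary human bronchial epithelial cells were dosed with chemical and harvested 24 h later; uPAR was quantified by ELISA. Activity was fitted bidirectionally against DMSO as negative control and baseline.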

[17] = read-out: Interleukin-6 (IL6), IL6 (gene 3569); test: BSK_CASM3C_IL6: BioMAP Diversity Plus: CASM3C Assay for Interleukin-6 (IL6) Biomarker Activity for (AID 2283040); details: primary human coronary artery smooth muscle cells; actives raise or lower the signal
[18] = read-out: Tissue plasminogen activator (tPA), PLAT (gene 5327); test: BSK_BE3C_tPA: BioMAP Diversity Plus: BE3C Assay for Tissue plasminogen activator (tPA) Biomarker Activity (AID 2283041); details: primary human bronchial epithelial cells; actives raise or lower the signal
In short: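 Human primary bronchial epithelial cells were dosed with chemical and tPA biomarker levels measured by ELISA 24 hours later. Activity was fitted bidirectionally against DMSO as negative control and baseline.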

[19] = read-out: Interleukin-8 (IL8), CXCL8 (gene 3576); test: BSK_CASM3C_IL8: BioMAP Diversity Plus: CASM3C Assay for Interleukin-8 (IL8) Biomarker Activity (AID 2283042); details: primary human coronary artery smooth muscle cells; actives raise or lower the signal;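 further: IL-8 protein level quantified by ELISA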
[20] = read-out: Human Leukocyte Antigen - DR isotype (HLADR), HLA-DRA (gene 3122); test: BSK_CASM3C_HLADR: BioMAP Diversity Plus: CASM3C Assay for Human Leukocyte Antigen - DR isotype (HLADR) Biomarker Activity (AID 2283043); details: primary human coronary artery smooth muscle cells; actives raise or lower the signal;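 further: cell-surface HLA-DR protein level quantified by ELISA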

Measured: AC50

CC(=O)NS(=O)(=O)c1ccc(N)cc1
inactive: [1]

CCc1ccc2c(c1)C(=O)c1ccccc1C2=O
inactive: [1]

COCC(C)N (stereo not given)
inactive: [1]

CNC(=S)N(C)C
inactive: [1]

CC(CC=O)c1ccccc1 (stereo not given)
inactive: [1]

CCCCCCCCCCCCCOP(=O)(O)O
inactive: [1]

Cc1cc(C)c(C)cc1C
inactive: [1]

CCc1c(C(=O)O)c(=O)cnn1-c1ccc(Cl)cc1
inactive: [1]

S=C(NC1CCCCC1)NC1CCCCC1
inactive: all assays above

O=c1c2ccccc2oc2ccccc12
active: [3] 0.139 µM
not listed: [1]
inactive: all other assays above

O=Nc1ccc(O)cc1
not listed: [1]
inactive: all other assays above

C#CC1(O)CC[C@H]2[C@@H]3CCC4=CCCC[C@@H]4[C@H]3CC[C@@]21C (stereo not given in full)
active: [2] 6.9 µM | [3] 36.4 µM | [4] 8.8 µM | [5] 8.54 µM | [6] 12 µM | [7] 20 µM | [9] 33.3 µM | [10] 15.1 µM | [11] 34.8 µM | [12] 36 µM | [15] 20 µM | [16] 20 µM | [17] 6.06 µM | [19] 32.8 µM | [20] 34.8 µM
inactive: [1] | [8] | [13] | [14] | [18]

CCCCC(CC)COCC1CO1 (stereo not given)
not listed: [1] | [4] | [13]
inactive: all other assays above

CCOC(=O)c1ccccc1C(=C1C=C(Br)C(=O)C(Br)=C1)c1cc(Br)c(O)c(Br)c1
inactive: [3] | [8] | [17] | [19] | [20]
active: [2] 21.7 µM and 23.7 µM | [5] 19.1 µM and 20.3 µM | [6] 18.5 µM and 19.2 µM | [7] 15.6 µM and 15.8 µM | [9] 4.71 µM and 4.54 µM | [10] 20.6 µM and 20.1 µM | [11] 3.73 µM and 3.06 µM | [12] 5.86 µM and 5.17 µM | [14] 2.48 µM | [15] 3.81 µM and 4.21 µM | [16] 7.89 µM and 4.27 µM | [18] 2.55 µM and 2.71 µM

CCO[Si](CCCN=C=O)(OCC)OCC
inactive: all assays above

CCO[Si](C)(OCC)OCC
not listed: [1] | [4] | [13]
inactive: all other assays above

C/C=C\C/C=C/CCCCCCCCOC(C)=O
active: [5] 12.7 µM | [9] 25.7 µM | [10] 29.3 µM | [11] 20 µM | [20] 20 µM
inactive: all other assays above

COc1ccc2nc(N)sc2c1
not listed: [1]
inactive: all other assays above

CC(C)(c1cc(Br)c(OCCO)c(Br)c1)c1cc(Br)c(OCCO)c(Br)c1
active: [2] 19.3 µM | [3] 0.911 µM | [5] 16.2 µM | [6] 28.6 µM | [7] 11.7 µM | [8] 9.45 µM | [10] 11.4 µM | [11] 4.54 µM
not listed: [4]
inactive: all other assays above

From PubChem BioAssay (EPA / NIEHS)
